In PubChem BioAssay (EPA / NIEHS):
Values joined by “and” are separate entries in the source; they are usually repeats but may differ in a detail not shown here. Equal values may be shown once. A structure can be active in one record and inactive in another. Active and inactive are the calls of the source. How the source made its calls: active means hit-call score of the fitted dose curve at least 0.9, where 1 is the maximum; inconclusive means response in the unintended direction; inactive means score below 0.9.

tested on: rat CYP2B1, gene 24300; experiment: NVS_ADME_rCYP2B1: NovaScreen (NVS) CYP450-related Enzyme Activity (ADME) Assay for rat CYP2B1 (AID 2283117)
Method: NVS_ADME_rCYP2B1 is a biochemical, single-readout assay that uses extracted gene-proteins in a cell-free assay. Measurements were taken 0.75 hour after chemical dosing in a 96-well plate.NVS_ADME_rCYP2B1 is one of one assay component(s) measured or calculated from the NVS_ADME_rCYP2B1 assay. It is designed to make measurements of enzyme activity, a form of enzyme reporter, as detected with fluorescence intensity signals by Fluorescence technology.Data from the assay component NVS_ADME_rCYP2B1 was analyzed into 1 assay endpoint. This assay endpoint, NVS_ADME_rCYP2B1, was analyzed in the positive analysis fitting direction relative to Acetonitrile as the negative control and baseline of activity. Using a type of enzyme reporter, loss-of-signal activity can be used to understand changes in the enzymatic activity as they relate to the gene Cyp2b1. Furthermore, this assay endpoint can be referred to as a primary readout, because this assay has produced multiple assay endpoints where this one serves a enzymatic activity function. To generalize the intended target to other relatable targets, this assay endpoint is annotated to the cyp intended target family, where the subfamily is xenobiotic metabolism.
Binding assays used specific radioligands (tritiated, iodinated) with non-radioactive competitive displacement ligands in agonist or antagonist protocols (as indicated) and various reference compounds and inhibitors to titrate specific binding to receptors and transporters. Most enzyme assays (CYPs, kinases, phosphatases, proteases, HDACs) used recombinant protein and specific substrates (fluorescence mostly, some colorimetric and radioactive) and inhibitors, followed by a biochemical separation of substrate and product. All assays for the biochemical HTS were initially run in duplicate at a single concentration (10 uM for CYP450 assays and 25 uM for all others). Assay-chemical combinations meeting a pre-defined threshold (e.g., 30% inhibition and other criteria defined below) were then run in singleton concentration-response format with maximum concentration of 20 uM for CYPs and 50 uM for all others. Each assay was run with positive and negative controls, and concurrent controls on every plate. The follow-up (secondary) screen tested active chemical-pairs in concentration series, as well as a few additional assays not tested in the primary screen, some selected negative inactives, and several cases re-run in the concentration series for confirmatory purposes.

SMILES	outcome	AC50
COc1ccc(C(c2ccc(OC)cc2)C(Cl)(Cl)Cl)cc1	inactive	–
CCCCOC(=O)c1ccccc1C(=O)OCCCC	inactive	2.31 µM (active)
CCCC1COC(Cn2cncn2)(c2ccc(Cl)cc2Cl)O1 (centres undefined)	–	799 nM (active) and 409 nM (active)
CC1COC(Cn2cncn2)(c2ccc(Oc3ccc(Cl)cc3)cc2Cl)O1 (centres undefined)	–	0.552 µM (active)
CCOP(=S)(OCC)SCn1c(=O)oc2cc(Cl)ccc21	–	0.708 µM (active)
CCNc1nc(Cl)nc(NC(C)C)n1	inactive	–
N#CC(CCc1ccc(Cl)cc1)(Cn1cncn1)c1ccccc1 (centres undefined)	–	0.0692 µM (active)
OC(c1ccc(Cl)cc1)(c1cncnc1)c1ccccc1Cl (centres undefined)	–	1.17 µM (active)
CCOC(=O)CC(SP(=S)(OC)OC)C(=O)OCC (centres undefined)	–	3.83 µM (active)
O=C(Nc1ccccc1)Nc1ccnc(Cl)c1	–	6.41 µM (active)
CN(C)C(=S)SSC(=S)N(C)C	–	2.11 µM (active)
CCCN(CCC)c1c([N+](=O)[O-])cc(S(N)(=O)=O)cc1[N+](=O)[O-]	–	7.63 µM (active)
CCON=C(CC)C1=C(O)CC(c2c(C)cc(C)cc2C)CC1=O (centres undefined)	inactive	–
